Assays:
Experiment in all cases: DAPPL (digital affinity profiling via proximity ligation, sequencing); 10 mM Tris-HCl pH 7.5, 50 mM NaCl, 1 mM DTT, 4% glycerol, room temperature, 30 min; GST-TFs on glutathione beads, 16-mer random dsDNA library, 0.1% formaldehyde crosslink after washing; high values mean tight binding
Conditions in all cases: protein: recombinant; tags: N-terminal GST; dsDNA, one strand shown
FLI1 = target: T1, FLI1 (Homo sapiens, UniProt Q01543 1-452)
T1 sequence: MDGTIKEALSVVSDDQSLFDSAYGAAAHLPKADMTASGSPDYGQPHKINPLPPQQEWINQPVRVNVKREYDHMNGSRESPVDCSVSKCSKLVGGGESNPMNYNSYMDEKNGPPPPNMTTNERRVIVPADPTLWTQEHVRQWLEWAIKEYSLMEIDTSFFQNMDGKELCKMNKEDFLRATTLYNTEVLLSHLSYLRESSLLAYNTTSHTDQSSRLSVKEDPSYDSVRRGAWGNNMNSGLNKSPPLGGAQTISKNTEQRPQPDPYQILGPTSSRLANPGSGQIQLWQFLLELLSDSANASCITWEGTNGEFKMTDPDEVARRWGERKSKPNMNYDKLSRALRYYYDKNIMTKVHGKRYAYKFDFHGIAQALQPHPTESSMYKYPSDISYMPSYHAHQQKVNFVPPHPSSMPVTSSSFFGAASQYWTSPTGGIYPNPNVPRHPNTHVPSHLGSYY
In short: (§1)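 Human transcription factors were made in yeast as GST fusions, captured on glutathione beads and barcoded with DNA. With a tag-only sample included, the pool was incubated with 200 nmole of a random double-stranded 16-mer DNA library in Tris/NaCl/DTT/glycerol buffer at room temperature for 30 min, then crosslinked with 0.1% formaldehyde after washing, ligated by proximity, amplified and sequenced. For binding signal, each hexamer's read frequency for a factor is divided by its frequency for the tag-only sample.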

ELK1 = target: T2, ELK1 (Homo sapiens, UniProt P19419 1-428)
T2 sequence: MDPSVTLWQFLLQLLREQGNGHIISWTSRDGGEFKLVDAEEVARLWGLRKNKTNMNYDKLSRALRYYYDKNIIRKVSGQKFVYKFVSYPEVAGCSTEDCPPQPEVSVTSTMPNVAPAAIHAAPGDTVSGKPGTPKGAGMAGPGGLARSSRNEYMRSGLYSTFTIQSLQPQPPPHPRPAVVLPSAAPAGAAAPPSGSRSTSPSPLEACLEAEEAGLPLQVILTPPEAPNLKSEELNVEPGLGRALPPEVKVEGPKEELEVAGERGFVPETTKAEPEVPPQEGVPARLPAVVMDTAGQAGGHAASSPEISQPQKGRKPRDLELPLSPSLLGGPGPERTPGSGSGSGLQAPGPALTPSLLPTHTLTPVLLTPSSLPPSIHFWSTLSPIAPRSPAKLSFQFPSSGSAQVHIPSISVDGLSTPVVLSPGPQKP
In short: as §1

GABPA = target: T3, GABPA (Homo sapiens, UniProt Q06546 1-454)
T3 sequence: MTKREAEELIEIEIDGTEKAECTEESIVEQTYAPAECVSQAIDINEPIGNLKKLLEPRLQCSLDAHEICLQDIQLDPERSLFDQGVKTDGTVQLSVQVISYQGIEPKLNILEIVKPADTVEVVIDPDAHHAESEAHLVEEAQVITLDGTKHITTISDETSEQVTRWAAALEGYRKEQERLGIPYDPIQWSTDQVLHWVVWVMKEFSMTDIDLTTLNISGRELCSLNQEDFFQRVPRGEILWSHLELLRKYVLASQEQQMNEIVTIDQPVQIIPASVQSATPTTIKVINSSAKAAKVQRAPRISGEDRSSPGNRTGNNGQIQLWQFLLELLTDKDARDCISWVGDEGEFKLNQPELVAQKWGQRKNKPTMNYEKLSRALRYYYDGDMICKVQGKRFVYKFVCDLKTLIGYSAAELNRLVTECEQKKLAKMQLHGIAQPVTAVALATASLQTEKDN
In short: as §1

ERG = target: T4, ERG (Homo sapiens, UniProt P11308 1-479)
T4 sequence: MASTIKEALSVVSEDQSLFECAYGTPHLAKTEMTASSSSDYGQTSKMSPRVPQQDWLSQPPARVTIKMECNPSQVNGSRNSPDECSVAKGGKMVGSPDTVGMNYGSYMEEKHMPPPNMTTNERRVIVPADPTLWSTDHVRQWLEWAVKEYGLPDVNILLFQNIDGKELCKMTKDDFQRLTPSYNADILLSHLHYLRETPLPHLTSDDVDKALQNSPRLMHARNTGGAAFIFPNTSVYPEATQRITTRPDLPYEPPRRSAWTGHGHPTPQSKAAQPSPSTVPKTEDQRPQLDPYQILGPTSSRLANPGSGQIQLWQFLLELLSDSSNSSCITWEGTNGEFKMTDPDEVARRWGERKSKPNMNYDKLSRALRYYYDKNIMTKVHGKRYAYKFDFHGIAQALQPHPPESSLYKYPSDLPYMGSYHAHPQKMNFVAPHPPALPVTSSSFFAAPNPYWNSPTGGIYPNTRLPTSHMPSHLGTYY
In short: as §1

ELF1 = ELF1 (Homo sapiens, UniProt P32519 1-619)
In short: as §1

EHF = target: T5, EHF (Homo sapiens, UniProt Q9NZC4 1-300)
T5 sequence: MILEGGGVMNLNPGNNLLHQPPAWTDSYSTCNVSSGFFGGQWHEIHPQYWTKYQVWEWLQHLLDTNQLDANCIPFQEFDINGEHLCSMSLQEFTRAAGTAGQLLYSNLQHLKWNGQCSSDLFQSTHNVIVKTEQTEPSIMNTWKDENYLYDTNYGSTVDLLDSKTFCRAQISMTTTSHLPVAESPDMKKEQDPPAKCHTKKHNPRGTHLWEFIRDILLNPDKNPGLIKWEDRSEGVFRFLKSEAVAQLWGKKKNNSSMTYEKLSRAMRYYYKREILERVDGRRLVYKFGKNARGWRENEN
In short: as §1

SPI1 = SPI1 (Homo sapiens, UniProt P17947 1-270)
In short: as §1

SPIB = SPIB (Homo sapiens, UniProt Q01892 1-262)
In short: as §1

ELK3 = target: T6, ELK3 (Homo sapiens, UniProt P41970 1-407)
T6 sequence: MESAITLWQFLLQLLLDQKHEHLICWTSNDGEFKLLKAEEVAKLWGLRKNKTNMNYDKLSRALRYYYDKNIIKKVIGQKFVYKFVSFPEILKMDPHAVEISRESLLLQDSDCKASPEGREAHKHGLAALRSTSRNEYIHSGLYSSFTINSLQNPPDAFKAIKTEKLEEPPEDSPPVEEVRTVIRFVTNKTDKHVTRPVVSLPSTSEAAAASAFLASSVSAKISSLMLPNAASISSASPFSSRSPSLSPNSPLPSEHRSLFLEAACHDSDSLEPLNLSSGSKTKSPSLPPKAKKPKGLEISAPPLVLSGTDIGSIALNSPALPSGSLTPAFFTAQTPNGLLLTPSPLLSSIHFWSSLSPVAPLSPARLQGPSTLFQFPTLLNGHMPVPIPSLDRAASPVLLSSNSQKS
In short: as §1

Sequence of ELF1 (P32519 whole entry): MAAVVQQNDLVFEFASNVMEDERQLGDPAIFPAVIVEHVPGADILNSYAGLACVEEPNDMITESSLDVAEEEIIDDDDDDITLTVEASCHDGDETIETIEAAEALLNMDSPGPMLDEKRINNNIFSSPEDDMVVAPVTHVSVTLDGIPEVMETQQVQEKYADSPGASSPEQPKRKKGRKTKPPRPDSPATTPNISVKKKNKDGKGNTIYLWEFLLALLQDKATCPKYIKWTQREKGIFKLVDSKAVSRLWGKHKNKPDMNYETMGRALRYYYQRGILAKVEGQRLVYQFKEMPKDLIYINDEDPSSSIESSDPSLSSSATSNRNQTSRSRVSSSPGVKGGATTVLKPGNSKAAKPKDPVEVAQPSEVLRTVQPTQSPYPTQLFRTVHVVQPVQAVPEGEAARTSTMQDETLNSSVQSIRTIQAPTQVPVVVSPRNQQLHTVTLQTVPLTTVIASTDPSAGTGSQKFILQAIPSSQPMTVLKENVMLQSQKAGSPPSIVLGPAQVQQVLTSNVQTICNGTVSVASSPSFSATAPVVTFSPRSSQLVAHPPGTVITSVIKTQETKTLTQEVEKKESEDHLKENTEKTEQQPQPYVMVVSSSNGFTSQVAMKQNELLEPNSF
Sequence of SPIB (Q01892 whole entry): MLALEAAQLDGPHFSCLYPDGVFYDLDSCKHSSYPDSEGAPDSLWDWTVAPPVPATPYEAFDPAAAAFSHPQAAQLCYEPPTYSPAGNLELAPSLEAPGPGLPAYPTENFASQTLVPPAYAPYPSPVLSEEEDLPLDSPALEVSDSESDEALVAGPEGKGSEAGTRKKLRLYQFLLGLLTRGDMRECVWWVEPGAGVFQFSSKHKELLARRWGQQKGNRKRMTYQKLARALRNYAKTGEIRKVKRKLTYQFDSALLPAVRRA

Sequence | binding signal (FLI1) | binding signal (ELK1) | binding signal (GABPA) | binding signal (ERG) | binding signal (ELF1) | binding signal (EHF) | binding signal (SPI1) | binding signal (SPIB) | binding signal (ELK3)
CTTTAA | 1.37 fold enrichment (6-mer frequency, TF over GST control) | 1.27 fold enrichment (6-mer frequency, TF over GST control) | 1.28 fold enrichment (6-mer frequency, TF over GST control) | 1.27 fold enrichment (6-mer frequency, TF over GST control) | 1.33 fold enrichment (6-mer frequency, TF over GST control) | 1.2 fold enrichment (6-mer frequency, TF over GST control) | 1.39 fold enrichment (6-mer frequency, TF over GST control) | 1.19 fold enrichment (6-mer frequency, TF over GST control) | 1.28 fold enrichment (6-mer frequency, TF over GST control)
GTTACT | 1.25 fold enrichment (6-mer frequency, TF over GST control) | 1.28 fold enrichment (6-mer frequency, TF over GST control) | 1.13 fold enrichment (6-mer frequency, TF over GST control) | 1.33 fold enrichment (6-mer frequency, TF over GST control) | 1.22 fold enrichment (6-mer frequency, TF over GST control) | 1.37 fold enrichment (6-mer frequency, TF over GST control) | 1.3 fold enrichment (6-mer frequency, TF over GST control) | 1.23 fold enrichment (6-mer frequency, TF over GST control) | 1.31 fold enrichment (6-mer frequency, TF over GST control)
CCTGCA | 1.28 fold enrichment (6-mer frequency, TF over GST control) | 1.3 fold enrichment (6-mer frequency, TF over GST control) | 1.19 fold enrichment (6-mer frequency, TF over GST control) | 1.23 fold enrichment (6-mer frequency, TF over GST control) | 1.36 fold enrichment (6-mer frequency, TF over GST control) | 1.42 fold enrichment (6-mer frequency, TF over GST control) | 1.17 fold enrichment (6-mer frequency, TF over GST control) | 1.24 fold enrichment (6-mer frequency, TF over GST control) | 1.23 fold enrichment (6-mer frequency, TF over GST control)
GGTTTG | 1.18 fold enrichment (6-mer frequency, TF over GST control) | 1.15 fold enrichment (6-mer frequency, TF over GST control) | 1.24 fold enrichment (6-mer frequency, TF over GST control) | 1.13 fold enrichment (6-mer frequency, TF over GST control) | 1.19 fold enrichment (6-mer frequency, TF over GST control) | 1.22 fold enrichment (6-mer frequency, TF over GST control) | 1.06 fold enrichment (6-mer frequency, TF over GST control) | 1.01 fold enrichment (6-mer frequency, TF over GST control) | 1.2 fold enrichment (6-mer frequency, TF over GST control)
GACCTC | 1.22 fold enrichment (6-mer frequency, TF over GST control) | 1.35 fold enrichment (6-mer frequency, TF over GST control) | 1.35 fold enrichment (6-mer frequency, TF over GST control) | 1.38 fold enrichment (6-mer frequency, TF over GST control) | 1.39 fold enrichment (6-mer frequency, TF over GST control) | 1.31 fold enrichment (6-mer frequency, TF over GST control) | 1.36 fold enrichment (6-mer frequency, TF over GST control) | 1.42 fold enrichment (6-mer frequency, TF over GST control) | 1.33 fold enrichment (6-mer frequency, TF over GST control)
AAATTC | 1.31 fold enrichment (6-mer frequency, TF over GST control) | 1.31 fold enrichment (6-mer frequency, TF over GST control) | 1.4 fold enrichment (6-mer frequency, TF over GST control) | 1.24 fold enrichment (6-mer frequency, TF over GST control) | 1.31 fold enrichment (6-mer frequency, TF over GST control) | 1.32 fold enrichment (6-mer frequency, TF over GST control) | 1.26 fold enrichment (6-mer frequency, TF over GST control) | 1.33 fold enrichment (6-mer frequency, TF over GST control) | 1.42 fold enrichment (6-mer frequency, TF over GST control)
TCTGTA | 1.23 fold enrichment (6-mer frequency, TF over GST control) | 1.19 fold enrichment (6-mer frequency, TF over GST control) | 1.2 fold enrichment (6-mer frequency, TF over GST control) | 1.11 fold enrichment (6-mer frequency, TF over GST control) | 1.18 fold enrichment (6-mer frequency, TF over GST control) | 1.15 fold enrichment (6-mer frequency, TF over GST control) | 1.16 fold enrichment (6-mer frequency, TF over GST control) | 1.19 fold enrichment (6-mer frequency, TF over GST control) | 1.2 fold enrichment (6-mer frequency, TF over GST control)
CCACAA | 1.2 fold enrichment (6-mer frequency, TF over GST control) | 1.14 fold enrichment (6-mer frequency, TF over GST control) | 1.25 fold enrichment (6-mer frequency, TF over GST control) | 1.09 fold enrichment (6-mer frequency, TF over GST control) | 1.21 fold enrichment (6-mer frequency, TF over GST control) | 1.08 fold enrichment (6-mer frequency, TF over GST control) | 1.22 fold enrichment (6-mer frequency, TF over GST control) | 1.07 fold enrichment (6-mer frequency, TF over GST control) | 1.34 fold enrichment (6-mer frequency, TF over GST control)

From PMC7862700, “An all-to-all approach to the identification of sequence-specific readers for epigenetic DNA modifications on cytosine”
